Hit rate of the full screen: of about 2,000 compounds, about 100 (5%) were called active. Cut-off read from the data, not from the text of the source: active = z-score above about 2; inactive = the rest. The sample as a whole holds a higher share of actives than the screen did.

The test is described as follows: modulators of mitochondrial supercomplex assembly, cell-based, luminescence, Hoechst nuclei count (AID 1645838).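 For all read-outs here: control cybrid cells.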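 For z-score: higher means more mitochondrial supercomplex formation.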 The note with it: Cells, luminescence/Hoechst cell count ratio, supercomplex reporter; for z-score: stronger effect = higher value; for cell count: measured here: cell number, Hoechst nuclei count.
[1] abbreviates: library stock concentration (final well concentration not given) 80 uM.
[2] abbreviates: library stock concentration (final well concentration not given) 400 uM.
Where [3] appears, read: library stock concentration (final well concentration not given) 2 mM.
[4] abbreviates: library stock concentration (final well concentration not given) 10 mM.
[5] abbreviates: library stock concentration (final well concentration not given) 46 uM.
The mark [6] stands for this setting: library stock concentration (final well concentration not given) 278 uM.
[7] abbreviates: library stock concentration (final well concentration not given) 1.67 mM.

Take `Cc1nc2ccc(-n3ncc(C(=O)c4cc5ccccc5[nH]4)c3N)cc2[nH]1`: the z-score was -0.114 (inactive) under setting [1], -0.221 (inactive) under setting [2], -0.0631 (inactive) under setting [3] and 5.29 (active) under setting [4]. Further, the cell count runs as follows: under setting [1], 5810; under setting [2], 5920; under setting [3], 5510; under setting [4], 3410.

`CCCCC[C@H](O)/C=C/[C@H]1[C@H](O)CC(=O)[C@@H]1C/C=C\CCCC(=O)OCC(O)CO` (stereo partly drawn): the z-score is 0.364 (inactive) and the cell count is 5190.

For `CCCNC1CCc2nc(N)sc2C1` (stereo not drawn), the z-score is -0.399 (inactive) under setting [1], -0.375 (inactive) under setting [2], -0.412 (inactive) under setting [3] and -0.168 (inactive) under setting [4]. Also, the cell count reads like this: under setting [1], 6960; under setting [2], 6720; under setting [3], 6830; under setting [4], 6380.

Regarding `CCOc1ccc(S(=O)(=O)N(CC(=O)N=Nc2c(O)[nH]c3ccccc23)c2ccccc2)cc1`, the outcome (library stock 10 mM) was “inactive; censored for cell count”. Also, the z-score reads like this: under setting [1], 0.0734 (inactive); under setting [2], 0.0751 (inactive); under setting [3], 0.419 (inactive). The cell count amounted to 5190 under setting [1], 5160 under setting [2] and 4350 under setting [3].

Consider `CC/C=C\C/C=C\C/C=C\C/C=C\CCCCC(=O)OCC`, for which the z-score is -0.596 (inactive) and the cell count is 5380.

Consider `Nc1nccc2c1ncn2C1C=C(CO)C(O)C1O` (stereo not drawn), for which the outcome (library stock 10 mM) was “inactive; censored for cell count”. Moreover, the z-score under setting [5] is -0.246 (inactive), the z-score under setting [6] was 0.747 (inactive) and the z-score under setting [7] was 2.95 (active). Besides, the cell count under setting [5] is 5790, the cell count under setting [6] amounted to 4240 and the cell count under setting [7] is 1810.

For `CCCCCCCCCCCC(=O)NC[C@]1(C)CCC[C@]2(C)c3ccc(C(C)C)cc3CC[C@@H]12`, the z-score was 0.0192 (inactive) and the cell count was determined as 4880.

On to `CCCCCCCCCCCCCCCC(=O)OC[C@@H](O)COP(=O)(O)O`, for which the z-score was 0.759 (inactive) and the cell count worked out at 4710.

With `CC(=O)O[C@@]12C[C@@H](C)[C@@]3(O)[C@@H](C=C(CO)C[C@]4(O)C(=O)C(C)=C[C@@H]34)[C@@H]1C2(C)C`, the z-score was 2.36 (active) and the cell count turned out to be 5140.

For the compound `CCCCC[C@H](O)/C=C/[C@H]1C=CC(=O)[C@@H]1CCCCCCC(=O)O`, the z-score is 0.664 (inactive) and the cell count is 4830.

For `Cc1nc(Nc2n[nH]c3c2CN(C(=O)NC(CN(C)C)c2ccccc2)C3(C)C)c2sccc2n1` (stereo not drawn), the outcome (library stock 1.67 mM) was “inactive; censored for cell count” and the outcome (library stock 10 mM) is “inactive; censored for cell count”. The z-score is, setting by setting: under setting [5], 0.353 (inactive); under setting [6], 1.68 (inactive). Also, the cell count was 4470 under setting [5] and 2250 under setting [6].

Turning to `Oc1ccc(Nc2nc(-c3ccc(Cl)cc3)cs2)cc1`, the z-score is -0.695 (inactive) and the cell count amounted to 4930. Further, under setting [1], the z-score was 0.00338 (inactive) and the cell count worked out at 5690. Moreover, under setting [2], the z-score was -0.177 (inactive) and the cell count was 5570. Further, under setting [3], the z-score is -0.154 (inactive) and the cell count turned out to be 5530. Moreover, under setting [4], the z-score was 1.99 (active) and the cell count came out at 2610.

For `Cc1cccc(Nc2nc(-c3ccncc3)cs2)c1`, the z-score was -0.555 (inactive) and the cell count stood at 5440.

On to `COc1cccc(OC)c1-c1ccc(CC(NC(=O)c2c(Cl)cccc2Cl)C(=O)O)cc1` (stereo not drawn), for which the z-score was -0.0712 (inactive) under setting [5], -0.126 (inactive) under setting [6], -0.192 (inactive) under setting [7] and -0.205 (inactive) under setting [4]. The cell count was determined as 5760 under setting [5], 5740 under setting [6], 5820 under setting [7] and 5840 under setting [4].
